Bioassay records deposited in PubChem BioAssay by National Center for Advancing Translational Sciences (NCATS).
HP1b chromo inh: HTS for Inhibitors of HP1-beta Chromodomain Interactions with Methylated Histone Tails; AlphaScreen HP1-beta / biotin-H3K9me3 peptide binding; 390,000 compounds, 0.56% hits; Potency, µM (highest dose often 114 µM), for the others: at the top dose activity change, negative = inhibition, actives largely listed as inhibitors; further: nearly all actives have a fitted effect of over 70% in size
Target sequence (P83916 whole entry, looked up): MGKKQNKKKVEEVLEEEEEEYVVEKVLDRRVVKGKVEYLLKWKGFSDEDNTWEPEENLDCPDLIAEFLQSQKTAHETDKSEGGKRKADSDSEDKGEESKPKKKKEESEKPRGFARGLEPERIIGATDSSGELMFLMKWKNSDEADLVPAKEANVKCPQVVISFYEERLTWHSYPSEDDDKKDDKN
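HP1-beta protein (50 nM final) preincubated 30 min at room temperature with biotinylated H3(1-18)K9me3 peptide (50 nM) in PBS pH 7.4, 0.01% Tween-20, then compound added for 30 min. AlphaScreen streptavidin donor/nickel chelate acceptor beads (10 ug/mL final), 30 min dark, luminescence read.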
JMJD2A Tudor inh: qHTS Assay for Inhibitors of JMJD2A-Tudor Domain. AID 504339, 2011. 390,000 compounds, 4.4% hits. Potency, µM (top dose mostly 114 µM), inactives show at the highest dose activity change, negative = inhibition, usual class: inhibitors. AlphaScreen JMJD2A-Tudor / H3K4me3 peptide binding; further: on the % scale 0 is the no-effect control and ±100 the full control effect; nearly all actives have a fitted effect of over 50% in size
PLK1 PBD block: qHTS for Inhibitors of PLK1-PDB (polo-like kinase 1 - polo-box domain): Primary Screen; Serine/threonine-protein kinase PLK1 (Homo sapiens), P53350; Plk1 PBD binding of FITC phosphopeptide, fluorescence polarization; Potency, µM, without a hit: max response, negative = inhibition, usual class: inhibitors; 360,000 compounds, 2.8% hits; AID 720504, 2013; further: series mostly up to about 57 µM; on the % scale 0 is the no-effect control and ±100 the full control effect; nearly all actives have a fitted effect of over 65% in size
BAZ2B block: qHTS Assay for Inhibitors of BAZ2B. Bromodomain adjacent to zinc finger domain protein 2B (Homo sapiens), Q9UIF8. AlphaScreen BAZ2B-H3K14Ac peptide displacement. Potency, µM (series often up to 114 µM), inactives show top-dose activity change, negative = inhibition, actives largely listed as inhibitors. 360,000 compounds, 4.4% hits. AID 504333, 2011; further: on the % scale 0 is the no-effect control and ±100 the full control effect; nearly all actives have a fitted effect of over 60% in size
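Inhibition is scored as reduced AlphaScreen emission. The BAZ2B/b-H3(5-23)K14Ac complex (50 nM each) in PBS pH 7.4, 0.01% Tween-20 meets compound (up to 110 uM) for 30 min at RT before bead addition.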
G9a block: qHTS Assay for Inhibitors of Histone Lysine Methyltransferase G9a. Histone-lysine N-methyltransferase EHMT2 (Homo sapiens), Q96KQ7. G9a H3K9 monomethylation, AlphaScreen, 2 h. Potency, µM (top dose mostly 102 µM), for inactives: at the highest dose activity, negative = inhibition, hits mostly inhibitors. 350,000 compounds, 8.8% hits; further: on the % scale 0 is the no-effect control and ±100 the full control effect; nearly all actives have a fitted effect of over 75% in size
Target sequence (Q96KQ7 913-1193 limits assumed): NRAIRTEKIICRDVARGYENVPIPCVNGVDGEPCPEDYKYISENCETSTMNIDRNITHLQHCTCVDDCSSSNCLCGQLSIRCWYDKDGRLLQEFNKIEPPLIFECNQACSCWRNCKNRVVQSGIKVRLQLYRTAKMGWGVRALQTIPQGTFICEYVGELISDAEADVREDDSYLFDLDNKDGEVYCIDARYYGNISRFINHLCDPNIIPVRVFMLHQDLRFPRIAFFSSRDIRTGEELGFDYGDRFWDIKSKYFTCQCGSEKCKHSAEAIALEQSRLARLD
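Readings reflect AlphaScreen signal from monomethyl-H3K9 antibody detection. HMT at 20 nM; substrate b-H3K9 500 nM; cofactor SAM 20 uM; 2 h RT reaction; compounds tested as titrations in qHTS with 15 min preincubation.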
Sfp PPTase inh: qHTS Assay for Inhibitors of Bacillus subtilis Sfp phosphopantetheinyl transferase (PPTase); 310,000 compounds, 3.5% hits; Potency, µM, for the others: largest response in the series, negative = inhibition, hits mostly inhibitors; 4'-phosphopantetheinyl transferase ffp (Bacillus subtilis), Q9F4F7; Biochemical Sfp PPTase activity, qHTS;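 further: the enzyme is Sfp with the accession as filed and its product quenches rhodamine fluorescence; 0% = enzyme reaction without inhibitor and -100% = no enzyme wells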
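Step 1, compound plus 15 nM Sfp-PPTase, 15 min, room temperature. Step 2, add rhodamine-CoA (5 uM) and BHQ-2-YbbR (12.5 uM). Step 3, read 525/598 nm fluorescence at 0 and 30 min.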
Numbers without * were called inactive; u = inconclusive; x = no result shown; [ ] = remark or other dose. Shown are actives, neighbours in structure and some others; about 12% of the full set was active somewhere. The call rests on the fitted dose curve; in most records, active means well fitted curve in the direction sought with a large enough effect; inconclusive means small, poorly fitted or top-dose-only effect, or another doubt; inactive means no such curve, though single readings can be large; an effect the other way counts as inactive or inconclusive. Potency means the concentration at half of the fitted maximal effect.

SMILES	HP1b chromo inh	JMJD2A Tudor inh	PLK1 PBD block	BAZ2B block	G9a block	Sfp PPTase inh
N#Cc1ccc2c(c1)C[C@]1(CCCCN3C(=O)c4ccccc4C3=O)Oc3c(c(=O)oc4ccccc34)C2O1	x	x	x	-9%[22.9 µM]	12%[2.33 µM]	4%
O=C(c1ccc([N+](=O)[O-])o1)N1CCN(c2nc3c(F)cc(F)cc3s2)CC1	-20%	u	-8%	-35%	45µM*	x
Cc1ccccc1C(=O)NC1CCN(CC(=O)N2CCCCC2C)CC1 (stereo unspecified)	-2%	-8%	-15%	1%	0%	1%
O=C(NCc1ccco1)c1ccc(N2CCOCC2)c([N+](=O)[O-])c1	-4%	-24%	-14%	-24%	u	13%
C#CCOCCOCCOCCNc1nc(N2CCN(C(=O)[C@H]([C@@H](C)CC)n3cc([C@@H](N)CC(C)C)nn3)CC2)nc(N2CCN(C(=O)[C@H](CCCCN)n3cc([C@@H](N)CC(C)C)nn3)CC2)n1	6%	56µM*	-5%	u	-115%[59 µM]	2%
Cc1ccc(S(=O)(=O)ON2C(=O)c3ccccc3C2=O)c(C)c1	45µM*	50µM*	7.5µM*	13%	7.9µM*	10µM*
CCN1CCN(Cc2ccc(NC(=O)Nc3ccccc3OC)cc2)CC1	30%	-20%	u	10%	-8%[59 µM]	-2%
Cc1nn(S(=O)(=O)c2ccc(C(C)C)cc2)c(C)c1S(=O)(=O)N1CCCCC1	22%[57 µM]	-15%	x	-23%	-39%[59 µM]	x
CN(C)c1cc(-c2ccc([N+](=O)[O-])cc2)oc(=O)c1Cl	4%	-18%	-5%	-49%	u	2%
Cc1ccc(C(=O)N[C@H](C(=O)OCc2nnc(-c3ccccc3)o2)C(C)C)cc1	32%	-17%	-14%	-4%	x	1%
Cc1cc(C(=O)OCC(=O)Nc2c(F)cccc2F)c(C)n1-c1ccccc1	u	20µM*	21µM*	u	-14%	17%
COc1ccc2cc(C3CC(c4ccco4)=NN3C(=O)CCC(=O)O)c(Cl)nc2c1 (stereo unspecified)	16%	-16%	-12%	-24%	u	50µM*
CC(NS(=O)(=O)c1ccc2c(c1)OCCO2)c1ccccc1 (stereo unspecified)	2%	-11%	-4%	-35%	-19%	11%
Cc1ccc(S(=O)(=O)C(CNC(=O)COc2ccccc2)c2cccs2)cc1 (stereo unspecified)	20µM*	25µM*	x	u	11µM*	x
COc1ccc(N=c2scc(-c3ccc(S(=O)(=O)N4CCOCC4)cc3)n2CCCO)cc1	x	x	x	50µM*	25µM*	6%
C=CCSc1n[nH]c2nc3c(c(=O)n12)C1(CCCC1)Cc1ccccc1-3	39%	-10%	u	12%	50µM*	21%
O=C(O)C(c1ccccc1)N1C(=O)/C(=C\c2ccc(-c3ccccc3Cl)o2)SC1=S (stereo unspecified)	u	20µM*	u	18µM*	40µM*	50µM*
CCN(CC)CCCN1C(=O)c2oc3ccccc3c(=O)c2C1c1cccnc1 (stereo unspecified)	14%	u	-5%	-1%	50µM*	13%
Cc1ccc(N=Nc2c(N)n[nH]c2N)cc1	-2%	u	-10%	u	35µM*	10%
COc1ccc(C(=O)NC2CC(C)(C)NC(C)(C)C2)cc1S(=O)(=O)N1CCOCC1	x	x	-4%	x	x	x
CN(CC(=O)Nc1ccc(N2CCOCC2)cc1)C(=O)c1cn(-c2ccccc2)nc1-c1ccccc1	14%	2%	-1%	-12%	u	x
COc1ccc(CCNc2ncnc3nc[nH]c23)cc1	29%	-2%	x	x	x	x
O=C(/C=C/c1ccco1)Nc1cccc(NC(=O)/C=C/c2ccco2)n1	-7%	u	-1%	u	10µM*	3%
Cc1ccc(NC2=CC(=O)c3sc(C)nc3C2=O)cc1	x	x	x	x	x	-11%
Cc1ccc2c(c1)NC(=O)C(CC(=O)NCCCN1CCN(c3cc(Cl)ccc3C)CC1)O2 (stereo unspecified)	21%	-24%	-8%	-34%	45µM*	u
